Inconclusive results are not listed. Active and inactive are the calls of the source. Calls follow the shape of the dose curve; as a rule, active = well fitted curve in the direction sought with a large enough effect; inconclusive = small, poorly fitted or top-dose-only effect, or effect the other way, or another doubt; inactive = no such curve, though single readings can be large or run the other way.
Molecular target: Pyruvate kinase PKM (Homo sapiens) (UniProt P14618)
Assay: Secondary assay for Activators of Human Pyruvate Kinase M1 isoform
Conditions: purified hPK-M1, LDH-coupled NADH fluorescence kinetic; series mostly up to 57.5 µM; activity change, positive = activation: at the top concentration
Excerpt: Confirmatory assay NIH Chemical Genomics Center [NCGC] Matthew G. Vander Heiden, M.D., Ph.D. [Harvard Medical School, 77 Avenue Louis Pasteur, Boston, MA 02115] NCGC Assay Overview: Human pyruvate kinase […] (hPK-M1)enzyme was supplied as a highly purified (>95% pure) preparation from Harvard Medical School and a secondary assay was used to evaluate compounds. This assay couples the formation of pyruvate from hPK-R using lactate dehydrogenase (LDH) and NADH. The depletion of NADH is followed in a fluorescent-based kinetic assay that follows the formation of pyruvate to lactate, as catalyzed LDH. Pyruvate kinase substrates, PEP and ADP, were present in the assay at 0.1 mM and 4 mM respectively. In this kinetic assay initial rates were determined by following the fluorescence of NADH depletion.
NCGC Assay Protocol Summary: Three uL of substrate mix (final concentration, 50 mM Tris-Cl pH 8.0, 200 mM KCl, 15 mM MgCl2, 0.1 mM PEP, 4.0 mM ADP, and 0.2 mM NADH) was dispensed into black-solid 1536 well plates. 23 nL of compounds were delivered by a pin tool and 1 uL of enzyme mix (final concentrations, 10 nM hPK-M1 and 1 uM of LDH) was added. Plates were immediately placed in ViewLux (Perkin Elmer) and NADH fluorescence was determined at 30 second exposure intervals for between 3 and 6 minutes. Data were normalized to the uninhibited controls.

Chain of Pyruvate kinase PKM (Homo sapiens) (P14618 whole entry, looked up, canonical isoform): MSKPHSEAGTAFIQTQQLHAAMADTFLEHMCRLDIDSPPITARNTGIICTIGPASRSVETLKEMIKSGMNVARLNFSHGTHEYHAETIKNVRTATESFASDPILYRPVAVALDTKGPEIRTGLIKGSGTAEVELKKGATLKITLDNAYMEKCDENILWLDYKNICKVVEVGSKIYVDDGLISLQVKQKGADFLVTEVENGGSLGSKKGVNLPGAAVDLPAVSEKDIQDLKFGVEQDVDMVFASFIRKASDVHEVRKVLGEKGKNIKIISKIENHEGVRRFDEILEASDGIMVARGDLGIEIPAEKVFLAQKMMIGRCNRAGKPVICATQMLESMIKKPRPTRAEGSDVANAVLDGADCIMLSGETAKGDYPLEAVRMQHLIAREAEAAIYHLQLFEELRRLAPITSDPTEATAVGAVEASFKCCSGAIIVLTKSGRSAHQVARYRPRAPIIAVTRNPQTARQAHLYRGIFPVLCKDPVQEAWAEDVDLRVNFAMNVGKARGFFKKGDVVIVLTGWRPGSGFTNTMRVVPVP

Activity change, positive = activation, inactive:
COCCCc1cc(F)c(S(=O)(=O)N2CCN(S(=O)(=O)c3ccc4c(c3)OCCO4)CC2)cc1F -12%
Cc1nc2ccc(S(=O)(=O)N3CCN(S(=O)(=O)c4c(F)cccc4F)CC3)cc2s1 11.1%
O=S(=O)(NCC1CN(S(=O)(=O)c2c(F)cccc2F)C1)c1ccc2c(c1)OCCO2 -5.12%
Cn1ccc2cc(S(=O)(=O)N3CCN(S(=O)(=O)c4c(F)cccc4F)CC3)ccc21 14.4%
Cc1cc2c(s1)c1cnn(Cc3c(F)c(F)cc(F)c3F)c(=O)c1n2C 9.56%
